Each structure is given as a SMILES string. Results filed as inconclusive are left out. Calls of active or inactive are those of the source. The call rests on the fitted dose curve; in most records, active means well fitted cell-killing curve with a large enough effect in the repeat runs; inconclusive means weak or mixed curves, or effect the other way; inactive means no such curve, though single readings can be large or run the other way.

The assay is described as follows: qHTS assay to identify small molecule antagonists of the retinoid-related orphan receptor gamma (ROR-gamma) signaling pathway - cell viability counter screen (AID 1159520). Further: nearly all actives have a fitted effect of over 50% in size. To be noted: Tet-on RORgamma CHO cells viability, ATP luminescence, 16 h; series mostly up to 92.4 µM. The text has this: U.S. Tox21 Program National Center for Advancing Translational Sciences [NCATS] NIH Chemical Genomics Center [NCGC] U.S. Environmental Protection Agency [EPA] National Institutes of Environmental Health Sciences [NIEHS] National Toxicology Program [NTP] U.S. Food and Drug Administration [FDA] Tox21 Assay Overview: Nuclear steroid hormone receptors are involved in many biological processes including inflammatory responses, cell proliferation, and apoptosis. Environmental factors or compounds disrupting these nuclear receptor pathways and gene expression may promote susceptibility to immunotoxicants and autoimmune diseases. One important group of these expression factors are the retinoid-related orphan receptors. To assess compounds that may interfere with the retinoid-related orphan receptor gamma (ROR-gamma) transcription factor, a cell-based luciferase assay was used. The CHO cell-based assay utilizes a TET-inducible ROR expression factor and ROR response element-LUC reporter gene. Reporter gene activity was induced using Doxycycline Hyclate and measured after 16 hr incubation. Tet-on ROR gamma CHO cells were used to screen against the Tox21 10K compound library for cytotoxicity by measuring the viability of the cells based on the quantitation of the ATP.
Tox21 Assay Protocol Summary: Tet-on ROR gamma CHO cells were dispensed at 1,000 cells in 4 uL of culture medium per well into white wall/solid bottom 1536-well plates using a Multidrop Combi (Thermo Scientific, Waltham, MA) dispenser. Following incubation at 37 C and 5% CO2 for 4 hr, 23 nL of compounds dissolved in DMSO, positive controls or DMSO only were transferred by a Pintool station (Kalypsys, San Diego, CA) and after 2 hr incubation at 37 C, one ul of 1 uM (final concentration) of Doxycycline Hyclate was added to all the wells by using a Flying Reagent Dispenser (FRD) (Aurora Discovery, San Diego, CA). After 16 hr incubation at 37 C and 5% CO2, 5 uL of CellTiter-Glo reagent (Promega Corporation, Madison, WI) was added to each assay plate using FRD. After 30 min incubation at room temperature, luminescence was quantified on a ViewLux plate reader (Perkin Elmer, Waltham, MA).
On the technique in general: Quantitative high-throughput screening tests each substance at several concentrations.
For `Nc1ccc([N+](=O)[O-])c(N)c1`, the outcome was inactive.
On to `BrCCCCCBr`, for which the molecule was classed as inactive.
As to `O=C(O)Cc1ccc(Cl)cc1Cl`, the molecule was called inactive.
With `COCCOCCOCCOCCOCCO` the entry was “inactive”.
With `C=Cc1ccccn1` the entry was “inactive”; with `Nc1ncnc(Nc2ccccc2)n1`, “inactive”.
With `Cc1cc(NC(=O)C2=C(O)c3ccccc3S(=O)(=O)N2C)no1` the entry was “inactive”; with `CC(C)CCCC(C)(C)O`, “inactive”; with `CCCCCCCCCCCCCC`, “inactive”.
`C=C(C)C(=O)OCCN(CC)CC`: the outcome was inactive.
For the molecule `O=C(CCN1CCN(CCO)CC1)N1c2ccccc2Sc2ccc(C(F)(F)F)cc21`, the result was inactive.
Regarding `CCCCCCCCC(=O)Cl`, the call was inactive.
On to `COc1cc(C(=S)N2CCOCC2)cc(OC)c1OC`, for which the molecule was called inactive.
Under `O=C(OCC(O)CO)c1ccccc1Nc1ccnc2c(C(F)(F)F)cccc12` (stereo not given) stands “inactive”; under `CC1(CO)CN(c2ccccc2)NC1=O` (stereo not given), “inactive”.
On to `CCCCN`, for which the molecule was called inactive.
With `C[Si](C)(C)C` the entry was “inactive”; with `CC(=O)NCCCCCC(=O)O`, “inactive”.
With `O=Cc1ccc(Cl)c(Cl)c1` the entry was “inactive”; with `OCCN(CCO)c1cccc(Cl)c1`, “inactive”.
Take `CC(=O)CCCCn1c(=O)c2c(ncn2C)n(C)c1=O`: the outcome was inactive.
Turning to `CCCC/C=C/C=C\C=O`, the molecule was called inactive.
`O=C(NCC(O)CO)c1c(I)c(C(=O)NCC(O)CO)c(I)c(N(CCO)C(=O)CO)c1I` (stereo not given): the molecule was classed as inactive.
With `CCCCC(CC)COCCO` (stereo not given) the entry was “inactive”.
In the case of `CC(C)C(=O)OCCc1ccccc1`, the outcome was inactive.
Under `CCOCCOCCOCC` stands “inactive”; under `CCOC(=O)[C@H](CCc1ccccc1)N[C@@H](C)C(=O)N1C(=O)N(C)C[C@H]1C(=O)O`, “inactive”; under `O=C1CCCC(=O)O1`, “inactive”.
`C=COCCOCCOCCOC=C`: the outcome was inactive.
In the case of `O=C(O)c1cc(Br)c(O)c(Br)c1`, the call was inactive.
Turning to `O=S(=O)(O)c1cc(O)c2ccc(Nc3ccccc3)cc2c1`, the molecule was classed as inactive.
Consider `CC(=C(CCOC(=O)C(C)C)SSC(CCOC(=O)C(C)C)=C(C)N(C=O)Cc1cnc(C)nc1N)N(C=O)Cc1cnc(C)nc1N`, for which the molecule was called inactive.
Under `CC(C)(C)c1cc(CCC(=O)NN)cc(C(C)(C)C)c1O` stands “inactive”; under `Cc1ccccc1N=O`, “inactive”.
With `O=C(OCC1(COC(=O)c2cccnc2)CCCC(COC(=O)c2cccnc2)(COC(=O)c2cccnc2)C1O)c1cccnc1` the entry was “inactive”; with `CCOC(=O)CC(=O)c1ccccc1`, “inactive”; with `CCCCNc1ccc(C(=O)OCCN(C)C)cc1`, “inactive”.
As to `COc1ccc(C2CNC(=O)C2)cc1OC1CCCC1` (stereo not given), the molecule was classed as inactive.
Turning to `O=P(O)(O)OP(=O)(O)O`, the molecule was classed as inactive.
With `O=C(/N=N/C(=O)OCc1ccccc1)OCc1ccccc1` the entry was “inactive”.

These data come from PubChem BioAssay (Tox21).
